Hits are enriched below; roughly 2% of the tested compounds scored in any of these assays.
M4 PAM: potentiates acetylcholine response at human M4 receptor | CHO-K1 hM4/Gqi5, Fluo-8 calcium fluorescence, ACh EC20; 0% = ACh EC20, 100% = maximal ACh | 360,000 tested, 0.4% active | activation, % at 3 µM | P08173;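 active = activation above its plate's cutoff, the mean activation of sample wells plus 3 SD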
Target sequence (P08173 whole entry, looked up): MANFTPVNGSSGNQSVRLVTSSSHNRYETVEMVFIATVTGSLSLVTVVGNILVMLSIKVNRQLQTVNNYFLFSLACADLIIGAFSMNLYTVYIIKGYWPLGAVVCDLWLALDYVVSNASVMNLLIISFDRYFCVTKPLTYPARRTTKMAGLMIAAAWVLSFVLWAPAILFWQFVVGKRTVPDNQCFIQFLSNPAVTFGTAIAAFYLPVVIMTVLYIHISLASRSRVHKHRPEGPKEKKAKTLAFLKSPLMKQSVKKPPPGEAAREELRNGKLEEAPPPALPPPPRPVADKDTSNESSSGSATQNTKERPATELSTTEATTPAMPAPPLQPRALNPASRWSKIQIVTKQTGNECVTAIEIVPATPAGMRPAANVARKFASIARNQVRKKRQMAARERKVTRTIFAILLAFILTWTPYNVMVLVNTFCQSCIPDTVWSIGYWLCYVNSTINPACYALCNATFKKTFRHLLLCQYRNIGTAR
CHO-K1 Ca antag: counter-screen for M1 antagonists: effect in parental CHO-K1 cells | AID 602250 | 360,000 tested, 0.6% active | inhibition, % at 3 µM | ATP-induced calcium, Fluo-8 fluorescence;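 active = inhibition above a per-plate cutoff, the plate's mean sample inhibition plus 3 SD, cut at about 24% in these data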;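 also: 0% = DMSO plus EC80 ATP and 100% = DMSO alone without ATP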
CHO-K1 Ca PAM: nonselective activator or artifact in parental CHO-K1 calcium assay; ATP EC20, Fluo-8 calcium fluorescence; 0% at ATP EC20, 100% at ATP max; activation, % at 3 µM; AID 602247; 360,000 tested, 0.02% active;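 active = activation above the run cutoff, the mean activation of all test compounds plus 3 SD, cut at about 40% in these data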;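 also: peak over basal fluorescence ratio in a 140 s read after ATP addition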
CHO-K1 Ca ag: counter-screen for M1 agonists: effect in parental CHO-K1 cells; Fluo-8 calcium fluorescence; scaled to maximal ATP response, vehicle zero; activation, % at 3 µM; 360,000 tested, 0.48% active; in the data active = activation above about 15%;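 also: untransfected CHO-K1 host cells lacking M1 receptor as counterscreen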
CHRM4 antagonist: blocks acetylcholine activation of human M4 receptor; 360,000 tested, 0.73% active; inhibition, % at 3 µM; P08173; CHO-hM4 cells, ACh EC80, Fluo-8 calcium fluorescence;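 active = inhibition above its plate's cutoff, the mean inhibition of sample wells plus 3 SD, cut at about 27% in these data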;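 also: 0% = acetylcholine EC80 with DMSO and 100% = DMSO without agonist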
M4 ag: agonists of human muscarinic M4 receptor (CHRM4) | activation, % at 3 µM | P08173 | CHO-K1 hM4/Gqi5, Fluo-8 calcium fluorescence; vehicle 0%, full acetylcholine response 100% | AID 624127 | 360,000 tested, 0.14% active;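 active = activation above the run mean over all test wells plus 3 SD, cut at about 32% in these data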;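 also: peak over basal fluorescence ratio per well then scaled between controls; 0% = DMSO wells and 100% = acetylcholine at EC100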
* = called active by the depositor; . = no result given.

SMILES	M4 PAM	CHO-K1 Ca antag	CHO-K1 Ca PAM	CHO-K1 Ca ag	CHRM4 antagonist	M4 ag
CC(C)NC(=O)C1(C)CN(S(C)(=O)=O)CC(=O)N1Cc1cccs1 (centres undefined)	25*	.	.	.	-3	2
COc1ccc(Nc2ncc(C(=O)N3CCN(Cc4ccccc4)CC3)c3ccccc23)cc1	-28	14	-5	5	28*	23
COc1ccccc1Nc1nc(-c2c(C)nc3ncccn23)cs1	-19	2	0	8	12	8
COC(=O)c1cc(NC(=O)Cc2cc(OC)c(OC)c(OC)c2)cc(C(=O)OC)c1	6	-2	4	0	-4	0
COc1ccccc1Nc1nc2c(C)cccc2cc1C#N	-2	-5	9	0	7	1
O=C1c2ccccc2C(=O)N1CC(=O)N1c2ccccc2Sc2ccc(C(F)(F)F)cc21	3	3	-6	0	18	0
Cc1ncc(CN2CCCC(C(=O)Nc3ccc(-c4ccco4)cc3)C2)n1C (centres undefined)	-12	-8	3	1	31*	1
COCCn1cnc2c1c(=O)n(CC(=O)NC1CCCCC1)c(=O)n2Cc1ccccc1	1	-3	10	1	-10	0
CCOC(=O)c1c(C)n(C)c2ccc(OCC(O)CN3CCN(C)CC3)cc12 (centres undefined)	2	21	-10	0	-6	0
CC(C)c1ccc(N2C(=O)CSC23C(=O)N2CCCc4cccc3c42)cc1 (centres undefined)	-34	-5	21	1	90*	-2
COc1ccc(N2C(=O)CC(Cc3ccccc3)C2=O)cc1 (centres undefined)	5	3	15	2	4	2
COc1ccc(-c2nn(-c3ccccc3)cc2/C=C/C(=O)N2CCN(c3ccccn3)CC2)cc1	-15	-9	20	3	6	6
COc1ccccc1CNC(=O)C1CCC(=O)N(CCCc2ccccc2)C1 (centres undefined)	6	32*	6	2	-6	4
Nc1cc(=O)[nH]c(SCc2ccc(Cl)cc2Cl)n1	-5	15	-21	15*	9	12
O=C(COc1ncnc2sccc12)Nc1ccc(F)cc1F	-4	-3	7	0	-1	1
CC(NC(=O)Nc1ccc([N+](=O)[O-])cc1)C(c1cccs1)N1CCCC1 (centres undefined)	-1	12	2	25*	-9	50*
Cc1cccc(C(=O)NNC(=S)NC(=O)c2ccccc2)c1	-17	35*	-32	100*	18	118*
CC(=O)Nc1ccc(NC(=O)C(C)OC(=O)CCC2CCCC2)cc1 (centres undefined)	2	24*	18	0	-4	2
CCOC(=O)C1CCN(C(=O)c2cc3c(=O)n4ccccc4nc3n2C)CC1	2	-1	17	0	5	1
Cc1c(NC(=S)NC(=O)CC(C)C)c(=O)n(-c2ccccc2)n1C	-25	-9	8	0	79*	1
O=C1NC2(CCC3(CC2)OCCO3)NN1c1ccc(Cl)cc1	-5	3	-3	3	-6	14
COc1ccccc1CCNCc1ccc(OC)c(OCc2ccccc2)c1	-13	-17	-6	20*	24	28
Cc1ccc(C)n1CCN1CCN(CC(=O)Nc2ccc(S(N)(=O)=O)cc2)CC1	-7	29*	-5	0	4	1
CC(=O)N1CCN=C1SCc1c(F)cccc1Cl	20*	4	5	0	-13	2
C/C(=N\NC(=O)c1ccccc1)c1ccc(N2CCOCC2)cc1	0	-4	-8	0	9	1
CCN(CC)C(=O)C1=C(C)N(CCC2=CCCCC2)C(=O)C(CC(=O)NCCN2CCOCC2)C1 (centres undefined)	3	-8	11	0	-15	0
O=C1C2C3C=CC(CO)(O3)C2C(=O)N1c1ccccc1-c1ccccc1 (centres undefined)	-7	-3	2	1	27*	8

Screens (PubChem)
